Calb FLC: C. albicans growth modulation with fluconazole; C. albicans CaCi-2 (fluconazole-resistant clinical isolate) + fluconazole, Alamar Blue growth, 48 h; growth inhibition, % (no concentration beside the values); actives 0.57% (n = 300,000); AID 1979;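 active = growth inhibition above about 58% in most replicates, limit read from the data, passing the limit was not always enough; inconclusive = exactly half the replicates above a set limit; inactive = most replicates below a set limit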;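 also: all wells also contain fluconazole at 8 µg/ml as a sub-toxic cotreatment; 0% = median of DMSO wells and 100% = median of geldanamycin control wells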
Cardio protect: myocardial damage modulation in H9c2 cells; AID 588492; H9c2 cardiomyocytes, H2O2 injury protection, ATPLite, 2 h; protection from H2O2 cell death, % at 20 µM; actives 0.63% (n = 360,000);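 active = compounds giving at least 50% protection of heart cells from peroxide-induced death in the single-dose screen, raw or plate-pattern-corrected value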;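 also: 0% = DMSO wells with peroxide and 100% = DMSO wells without peroxide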
PHOSPHO1 block: PHOSPHO1 (human) inhibition; Q8TCT1; recombinant PHOSPHO1, absorbance phosphatase assay; inhibition, % at 13.3 µM; actives 1.1% (n = 290,000); AID 1565; in the data active = inhibition above about 60%
Efflux pump mplx: antifungal efflux pump inhibition, Nile Red retention; inhibition, % at 10 µM; actives 0.44% (n = 330,000); S. cerevisiae Candida pump triplex;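 active = plate passing quality check with inhibition over a set limit, or well fluorescence over plate mean plus 4 SD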;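 also: Nile Red retained in pooled yeast measured as flow cytometry median fluorescence; 0% = buffer negative control and 100% = Enniatin B positive control; higher means more Nile Red kept so more efflux inhibition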
Cl transport mod: modulates chloride dependent transport by human KCC2. actives 2.2% (n = 190,000). B-score of Tl+ flux slope (higher = more flux/activation; lower = inhibition) at 10 µM. AID 1456. Q9H2X9. KCC2 cells, thallium flux FluoZin-2 fluorescence;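 active = thallium flux slope and its plate-corrected score both differing from the plate sample mean at a set confidence after two filtering rounds, in either direction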;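 also: slope of fluorescence scaled to starting intensity during 10 to 20 s after thallium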
* marks the source's active call; other numbers are inactive results; ? = inconclusive; / = not tested or not shown. Only some compounds are listed: those with a hit (about 3.3% of all), similar ones and a draw of the others.

SMILES	Calb FLC	Cardio protect	PHOSPHO1 block	Efflux pump mplx	Cl transport mod
CC(C)c1nc(=S)c2ccccc2[nH]1	-13.1	-1.6	-47.0	0.1	18.9*
CCCCCCC(=O)Nc1nc(C)c(-c2csc(Nc3ccc(Cl)cc3)n2)s1	-12.1	-4.1	71.9*	/	0.0321
CCOc1cccc(CNCc2ccncc2)c1	5.0	-8.5	61.5*	-0.1	/
CCn1c(O)c(N=NC(=O)CNc2cccc(C)c2)c2ccccc21	?	6.4	-4.9	0.3	5.56*
CC1(C(=O)Nc2ccc3c(c2)OCO3)CCN1C(=O)CCc1cccs1 (configuration not stated)	/	1.0	/	/	/
O=c1oc(-c2ccccc2)nc2sc3c(c12)CCC3	6.9	-8.0	-10.6	-0.1	0.0135
O=C1C(Cl)=C(Nc2ccccc2O)C(=O)N1c1ccccc1	8.7	-2.5	60.5*	0.4	/
CC1(C)Cc2c(sc3c2c(=N)n(Cc2ccco2)c(=O)n3CC(=O)Nc2ccccc2)CO1	-2.5	3.7	5.7	0.4	0.557
COc1ccc(N(C(=O)Cn2nnc3ccccc32)C(C(=O)NC(C)(C)C)c2ccc(OC)c(O)c2)cc1 (configuration not stated)	77.8*	0.2	-4.6	0.0	0.903
CCC1Nc2ncnc(N3CCN(c4ccccc4)CC3)c2N(Cc2ccc(C)cc2)C1=O (configuration not stated)	3.3	2.5	/	0.2	/
O=S(=O)(Cc1ccc(Cl)cc1)N1CCN(Cc2ccccc2)CC1	125.4*	-1.8	-13.9	-0.1	-0.667
CSCCC(NS(=O)(=O)c1cccc(C(F)(F)F)c1)C(=O)N(C)CCOc1ccc(Cl)cc1 (configuration not stated)	6.6	-6.0	/	0.0	/
COc1ccc(NC(=O)C(c2ccccc2)c2ccccc2)c(OC)c1	-9.1	5.6	/	0.1	/
Cc1ccc(NC(=S)NNC(=O)Cn2nc([N+](=O)[O-])cc2C)cc1	-1.1	-1.9	96.2*	0.1	/
CCOC(=O)C1=C(COC(=O)/C=C/c2cccc(OC)c2OC)NC(=O)NC1C (configuration not stated)	-1.6	33.8	/	0.2	/
CCc1nc2ccc(C(=O)NCCc3ccc(OC)c(OC)c3)cc2nc1CC	1.5	2.0	10.3	0.0	/
Oc1ccc(C(c2nnnn2C2CCCC2)N2CCc3ccccc3C2)cc1 (configuration not stated)	25.7	-3.2	84.4*	0.1	-1.02
O=C(NC(=S)Nc1ccc(N2CCCCC2)cc1)c1cccs1	-10.2	-15.6	28.1	-0.1	/
Cn1c(CC(=O)NNC(=O)c2ccccc2[N+](=O)[O-])nc2ccccc21	/	0.5	/	/	/
CC(=O)c1sc(NC(=O)c2cc3c(C)nn(-c4ccccc4)c3s2)nc1C	6.4	-5.7	-2.3	-0.1	-0.523
O=C(CNC(=O)c1[nH]cnc1C(=O)NC(c1ccccc1)c1ccccc1)OCc1ccccc1	15.0	58.0*	15.2	0.0	/
Cc1cc(C)n(CCC(=O)N/N=C/c2ccccc2O)n1	-17.2	54.1*	-16.1	-0.1	0.0619
CCC1=NN(C(=O)C(=O)Nc2ccc(OC)cc2)C(O)(C(F)(F)F)C1 (configuration not stated)	-5.3	0.3	71.7*	0.0	/
O=C(Nc1ccccc1C(=O)Nc1ccccc1C(=O)NCc1ccco1)c1ccco1	17.1	52.5*	19.9	-0.1	0.583
FC(F)(F)c1cccc(-n2cccc2/C=N/n2cnnc2)c1	-2.2	6.9	94.1*	-0.1	-0.7
SMILES	Calb FLC	Cardio protect	PHOSPHO1 block	Efflux pump mplx	Cl transport mod
Nc1c(C(=O)N/N=C/c2cccnc2)oc2nc(-c3ccccc3)cc(-c3ccco3)c12	2.6	67.5*	17.1	0.1	-0.669
C/C(=N\NC(=O)C1CC1)c1ccc(C)cc1C	-0.4	3.1	/	-0.1	/
OC(c1ccc(Cl)cc1)c1ncc(-c2cccc(F)c2)[nH]1 (configuration not stated)	/	-13.9	/	/	/
O=C(O)c1ccc(CN2C(=O)CSC2=S)cc1	98.4*	0.3	71.1*	-0.1	0.734
Cc1[nH]c2ccc(F)cc2c(=O)c1SC(F)(F)C(F)C(F)(F)F (configuration not stated)	29.1	-21.5	88.1*	0.0	/
CN(C)S(=O)(=O)c1ccc(N2CCCC2)c(C(=O)NNC(=O)c2ccc(F)cc2)c1	/	21.6	/	0.1	/
COc1ccc(/C=N/NC(=O)CSc2nnc(C)n2-c2ccccc2)c(OC)c1OC	-3.1	-28.9	-9.1	0.1	-0.183
Cc1ccc(S(=O)(=O)c2c(C)nn(C(C)(C)C)c2OC(=O)c2ccc(Br)o2)cc1	86.5*	-30.5	51.3	0.2	1.78
CCn1cc(CN2CCc3c([nH]c4ccccc34)C2c2cccc(O)c2)c(C)n1 (configuration not stated)	28.0	-4.4	63.7*	0.0	-0.417
CCOC(=O)c1ccc(NC(=S)NCCC2=CCCCC2)cc1	-4.2	-8.1	1.1	0.1	1.3
CC(C)CC(N)c1csc(Nc2ccc(C(=O)NCCCO)cn2)n1 (configuration not stated)	/	9.3	/	/	/
CCCn1nnnc1NCc1ccc(N(CC)CC)cc1	4.4	1.8	/	0.0	/
O=c1c2ccccc2nc(-c2ccccc2Cl)n1O	18.1	-0.4	24.4	-0.1	1.79
Cc1cc2cc(CCNC(=O)c3ccc(C)c([N+](=O)[O-])c3)c(=O)[nH]c2cc1C	31.2	20.4	5.6	-0.1	-0.792
Cc1ccc(NC(=O)Cn2c(=O)ccn(Cc3ccccc3)c2=O)cc1S(=O)(=O)N1CCOCC1	/	-0.3	/	/	/
N#Cc1c(-c2ccccc2Cl)cc(C2CC2)nc1N	/	-18.2	83.5*	0.2	-1.68
CC(C(=O)Nc1ccccc1)N(C)Cc1cccs1 (configuration not stated)	-3.5	-1.7	27.5	-0.1	/
COc1ccc(S(=O)(=O)N2CCOCC2)cc1NC(=O)c1c(C)noc1C	/	1.8	/	/	/
CC1CCN(S(=O)(=O)c2ccc(C(=O)N3CCN(c4ccccc4F)CC3)cc2)CC1	15.0	-9.8	60.1*	-0.1	-0.252
COc1ccc(C=CC(=O)c2ccc3cc(OC)c(OC)cc3c2)cc1OC	/	52.7*	/	/	/
COc1ccc2cc(CN(CCc3ccccc3)Cc3nnnn3Cc3ccco3)c(=O)[nH]c2c1	2.6	19.2	-0.3	0.0	-3.08*
COc1ccc(C)cc1NC(=O)NCc1ccco1	16.5	-1.6	61.0*	0.1	-0.024
C#CCN1C=CC(=O)[C@@H](OC(=O)NCCC)[C@H]1c1ccccc1Br	/	6.5	/	/	/
CCOC(=O)C1=C(CSc2nc(-c3ccccc3)ccc2C#N)OC(N)=C(C#N)C1c1ccccc1 (configuration not stated)	9.2	-7.3	55.6	0.1	-0.201
O=c1[nH]c(-c2ccccc2)cs1	1.9	0.9	-7.4	0.1	-0.295
CN(C)CC(O)COc1cc2ccccc2cc1C(=O)N1CCCCC1 (configuration not stated)	102.7*	-2.4	-3.5	0.1	/
Cc1cc(C)c(C)c(S(=O)(=O)Nc2ccccc2C(=O)NCCCN2CCOCC2)c1C	14.0	2.8	-21.2	-0.1	-1.99
Cc1csc2nc(COC(=O)c3ccc(Cl)c([N+](=O)[O-])c3)cc(=O)n12	/	81.5*	/	-0.2	/
O=C(O)c1nn(CCOc2ccccc2F)c(=O)c2ccccc12	3.1	53.7*	22.8	-0.1	/
